Reference: PubChem BioAssay AID1053118 (Broad Institute, 2014)
Results with a measured potency or affinity are listed apart. Calls of active or inactive are those of the source.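 Rule for the calls: active = fitted half-maximal concentration for ATP signal loss at most twice the top valid dose; inconclusive = flat curve between -70 and -30%, or an invalid fit; inactive = flat within ±30%, wrong direction, or potency past limit.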

Experiment: HepG2 cell cytotoxicity, dose response, cytotoxicity control, cherry-picks, set 5 (AID 1053118)
Details: HepG2 viability, ATP luminescence, 72 h; series mostly up to 26 µM

SMILES: C[C@@H]1CN([C@H](C)CO)C(=O)c2cc(-c3ccccc3)cnc2O[C@H]1CN(C)C(=O)c1cccc(F)c1
- outcome: inactive

SMILES: COc1ccc(-c2oc3ncnc(NCCCN4CCOCC4)c3c2-c2ccc(OC)cc2)cc1
- outcome: inactive

SMILES: O=S(=O)(c1cccc(F)c1)N1CC[C@@H]2[C@H]1c1cc(-c3cccc(F)c3)ccc1N[C@@H]2CO
- outcome: inactive

SMILES: Cc1cccc(NC(=O)c2ccc(S(=O)(=O)N3CCCCC3)cc2)n1
- outcome: inactive

SMILES: CC(C)(C)[S@@](=O)N1Cc2cc(C(=O)NCc3ccccc3F)nc(-c3cccc(-c4cncnc4)c3)c2[C@H]1CCO
- outcome: inactive

SMILES: C[C@H](CO)N1C[C@H](C)[C@@H](CN(C)Cc2ccc(-c3ccccc3)cc2)Oc2ccc(NC(=O)CCCN(C)C)cc2C1=O
- outcome: inactive

SMILES: C[C@H]1CN([C@@H](C)CO)C(=O)c2cccc(NC(=O)Nc3ccc(C(F)(F)F)cc3)c2O[C@H]1CN(C)C(=O)Nc1cccc2ccccc12
- outcome: inactive

SMILES: CN(C)C(=O)c1ccc(-c2ccc3c(c2)[C@@H]2[C@@H](CCN2C(=O)c2ccc(F)cc2)[C@@H](CO)N3C)cc1
- outcome: inactive

SMILES: N#Cc1ccc(-c2ccc3c(c2)[C@H]2[C@H](CCN2S(=O)(=O)c2cccc(F)c2)[C@H](CO)N3)cc1
- outcome: inactive

SMILES: CN(C)C(=O)c1ccc(-c2ccc3c(c2)[C@H]2[C@H](CCN2C(=O)c2ccc(F)cc2)[C@H](CO)N3C)cc1
- outcome: inactive

SMILES: COC(=O)C[C@H]1CC[C@H]2[C@H](COc3ccc(NC(=O)Cc4cccs4)cc3C(=O)N2C)O1
- outcome: inactive

SMILES: COCC(=O)Nc1ccc2c(c1)C(=O)N(C)[C@@H]1CC[C@@H](CC(=O)NCc3ccccc3Cl)O[C@@H]1CO2
- outcome: inactive
